Where “and” joins values, the source holds several entries; their conditions need not be identical. Equal values may be shown once. In all, about 330,000 compounds went through this assay and about 1,900 (0.58%) were called active. Not shown: some 4% with an inconclusive outcome. Not all results are given here. Measured potencies and affinities stand elsewhere. Values without a mark were called inactive. No stated cut-off is given here; in the data, inconclusive means inhibition above about 70% without an active follow-up result; inactive means below that.
assay: M. tuberculosis growth inhibition, HTS (AID 449762);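 further: bacterial growth assessed after seven days of incubation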; settings: M. tuberculosis H37Rv growth inhibition, 7H9 media; at 25 µM; hits give high values

SMILES	inhibition
COc1cc(CNC(C)c2ccccc2)c(Br)cc1OCC(N)=O (stereo not given)	-3.38%
Oc1ccc(-c2cn3c(n2)SCC3)cc1	-2.38%
c1ccc(-c2cn3c(n2)SCC3)cc1	-1.11%
COc1ccc(NC(=O)c2cc(-c3ccc(C)cc3)on2)cc1OC	-6.33%
COc1cc2c(cc1OC)C(C1C(=O)CCCC1=O)N(C(=O)CCl)CC2 (stereo not given)	2.64%
COc1cc2c(cc1OC)C(c1cc(Br)ccc1O)N(C(C)=O)CC2 (stereo not given)	-0.81%
Cc1ccc(S(=O)(=O)N2[C@@H](c3ccc(Br)cc3)C(C(=O)O)=CC[C@H]2c2ccc3c(c2)OCO3)cc1	3.53%
CCOC(=O)c1cnc(SC2CC(=O)N(c3ccccc3)C2=O)nc1N (stereo not given)	-5.11%
CCOC(=O)c1cnc(SC2CC(=O)N(c3ccc(C)cc3)C2=O)nc1N (stereo not given)	-12.6%
CC(C)(C)OC(=O)C[C@H]1C/C=C\C[C@H](CC(=O)NCCO)C(=O)N2CCC[C@@H]2COC1=O	2.79%
CSc1ccc(CN2CCC(CO)(Cc3ccc(Cl)cc3)CC2)cc1	2.5%
CNC(=O)NC(=O)COC(=O)CCc1nc(=O)c2ccccc2n1C	2.07%
Cn1nnnc1Sc1ncnc2scc(-c3ccccc3)c12	15.1%
Cn1nnnc1Sc1ncnc2scc(-c3cccc4ccccc34)c12	61.1%
COc1cc(C(=O)Nc2cccc(-n3cnnn3)c2)cc(OC)c1OC	-9.02%
Cc1ccc(-c2nn(-c3ccccc3)cc2C=C2C(=O)CC(C)(C)CC2=O)cc1	28.4%
CC1(C)CC(=O)C(=Cc2cn(-c3ccccc3)nc2-c2ccccc2)C(=O)C1	14.4%
CC1C=CCC2C(=O)N(c3cccc(C(=O)NCc4ccccc4)c3)C(=O)C12 (stereo not given)	0.47%
COc1ccc(-c2cn3cc(Cl)ccc3n2)cc1OC	35.8%
COc1ccc(-c2cn3cc(C)ccc3n2)cc1OC	-0.94%

SMILES	inhibition
Cc1ccc(CN(C)C(=O)C2CCC(=O)N(C3CCCCCC3)C2)cc1 (stereo not given)	0.77%
OCCC1CN(Cc2cccn2-c2cccnc2)CCN1C1CCCCC1 (stereo not given)	-3.37%
CO/N=C/NC(=O)NOCc1c(Cl)cccc1Cl	-5.31%
NC(=O)NOCc1c(Cl)cccc1Cl	-2.55%
CN(C(=O)c1ccc2nc(N)sc2c1)c1ccccc1	-7.17%
COc1ccc(NC(=O)/C(=C\c2cccs2)NC(=O)c2ccco2)cc1	6.87%
CCOC(=O)N1CCN(C(=O)CCCN2C(=O)CSc3nc(C)cc(C)c32)CC1	0.43%
COc1ccc(CS(=O)(=O)/C(Cl)=C(/Cl)C(=O)Nc2ccc(OC)nc2)cc1	35%
COc1ccc(NC(=O)CCl)cn1	55.6%
COc1ccc(S(=O)(=O)N2CCOCC2)cc1NC(=O)CCCOc1ccc(Cl)cc1C	-8.9%
COc1ccccc1-n1c(-c2ccccc2)c[n+]2c1CCc1ccccc1-2	10.8% and 4.8%
COc1ccc(-n2c(-c3ccc(Cl)cc3)c[n+]3c2CCCCC3)cc1	-4.69%
O=c1cccc2n1C[C@@H]1C[C@@H]2CN(CC(O)c2ccc([N+](=O)[O-])cc2)C1 (stereo not given in full)	9.8%
COc1ccccc1C(=O)COC(=O)c1cc([N+](=O)[O-])ccc1N1CCOCC1	32.4%
Cc1ccccc1Nc1c(-c2ccccn2)nc2c(C)cccn12	1.32%
Cc1cccn2c(Nc3ccccc3)c(-c3ccccn3)nc12	67.1%
CCSc1nnc(-c2ccc(S(=O)(=O)NCc3cccs3)cc2)o1	-2.17%
Cc1ccc(C(=O)CSc2nnc(-c3c[nH]c4ccccc34)o2)cc1	0.92%
COc1ccccc1-c1nnc(SCC(=O)Nc2ccc(Cl)cc2Cl)o1	-3.38%
CSc1nnc(-c2ccc(Cl)cc2Cl)o1	26.3%

SMILES	inhibition
CCN(CC)C(=O)CSc1nnc(-c2ccc(S(=O)(=O)NCc3ccccc3Cl)cc2)o1	5.34%
CCN(CC)C(=O)CSc1nnc(-c2c[nH]c3ccccc23)o1	1.41%
C/C(=N\O)c1noc(C)c1C(=O)Nc1nccs1	-2.68%
O=S(=O)(c1cccc(-c2cn3ccccc3n2)c1)N1CCCCC1	0.63%
CCOC(=O)[C@H]1NN=C(C(=O)OC)[C@@H]1c1ccccc1	-5.97%
COCCOC(=O)N/C=C\c1nc2ccccc2c(=O)[nH]1	-1.7%
COc1ccc(C2C(C(=O)N3CCN(C)CC3)c3cc(OC)c(OC)cc3C(=O)N2C)cc1 (stereo not given)	11%
CC(=O)c1ccc(NC(=O)C(C)O/N=C(\N)c2ccccc2)cc1 (stereo not given)	1.95%
CCCc1ccc(-c2cc(C(=O)NC3=NCCS3)c3ccccc3n2)cc1	-0.06%
CC1CCCC(NC(=O)COC(=O)c2ccc(S(=O)(=O)N3CCOCC3)cc2)C1C (stereo not given)	-1.74%
Cc1ccc(C(=O)NNC(=O)c2csc(N3CCOCC3)n2)o1	0.22%
Cc1nn(-c2ccc(F)cc2F)c2c1-c1nc(N3CCCC3)ncc1CC2	69.4%
Cc1nn(-c2ccccn2)c2c1-c1nc(N)ncc1CC2	0.53%
CCO/C=N/Nc1nc(C(F)(F)F)nc2c1cnn2Cc1ccccc1	60.4%
COc1ccc(OC)c(NC(=O)c2ccc(OCC(=O)N3CCOCC3)c(OC)c2)c1	1.16%
CN(Cc1ccccc1)c1nc(CN2CCOCC2)nc2scc(-c3ccccc3)c12	5.04%
CCNc1nc(CN2CCCCC2)nc2scc(-c3ccccc3)c12	40.7%
O=C(Nc1ccccc1[N+](=O)[O-])C1=C(O)CCn2c1nc1ccccc12	-3.87%
Cc1ccc(NC(=O)NCc2nc3ccccc3n2C)cc1	-2.85%
COC(=O)CN1C(=O)N(c2ccccc2)C(N(O)C(=O)Nc2ccccc2)C1(C)C (stereo not given)	2.21%

From PubChem BioAssay AID449762 (Southern Research Specialized Biocontainment Screening …, 2010)
